Assay results taken from PubChem BioAssay AID1159580 (chemical genetic matrix, 2015).
Hit rate of the full screen: of about 5,500 compounds, about 2,000 (36%) were called active. Inconclusive results (about 18%) are left out. Cut-off read from the data, not from the text of the source: active = normalized growth mostly below about 0.91 (no sharp cut-off); inconclusive = no clear call, values can overlap the other calls; inactive = mostly above about 0.92. This is one part of the list.

Experiment: chemical genetic growth profiling, strain panel (AID 1159580);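 note: tested at 20 µM; growth read once vehicle control cultures reached saturation at 30 °C; 1 = growth at the plate median or of vehicle wells; lower values mean less growth of the strain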
Settings: growth OD
[1] = S. cerevisiae deletion strains, locus YHR030C, strain SLT2, active compounds read low
[2] = S. cerevisiae deletion strains, locus YHR079C, strain IRE1, active compounds read low
[3] = S. cerevisiae deletion strains, locus YJL095W, strain BCK1, active compounds read low
[4] = S. cerevisiae deletion strains, locus YJR066W, strain TOR1, active compounds read low
[5] = S. cerevisiae deletion strains, locus YLR113W, strain HOG1, active compounds read low
[6] = S. cerevisiae deletion strains, locus YNL183C, strain NPR1, active compounds read low
[7] = S. cerevisiae deletion strains, locus YOR231W, strain MKK1, active compounds read low
[8] = S. cerevisiae deletion strains, locus YPL256C, strain CLN2, active compounds read low

Measured: normalized growth

CN1CCCC(n2nc(Cc3ccc(Cl)cc3)c3ccccc3c2=O)CC1 (centres undefined)
active: S. cerevisiae deletion strains, locus YDR137W, strain rgp1, active compounds read low 1.25 [resistant]
inactive: S. cerevisiae deletion strains, locus YAL021C, strain ccr4, active compounds read low 1.01 | S. cerevisiae deletion strains, locus YAL026C, strain drs2, active compounds read low 1 | S. cerevisiae deletion strains, locus YAL030W, strain snc1, active compounds read low 0.999 | S. cerevisiae deletion strains, locus YBL061C, strain skt5, active compounds read low 1 | S. cerevisiae deletion strains, locus YBR009C, strain hhf1, active compounds read low 0.93 | S. cerevisiae deletion strains, locus YBR023C, strain chs3, active compounds read low 1.02 | S. cerevisiae deletion strains, locus YBR171W, strain sec66, active compounds read low 0.989 | S. cerevisiae deletion strains, locus YBR231C, strain swc5, active compounds read low 0.984 | S. cerevisiae deletion strains, locus YBR279W, strain paf1, active compounds read low 1.02 | S. cerevisiae deletion strains, locus YCL011C, strain gbp2, active compounds read low 0.989 | S. cerevisiae deletion strains, locus YCL016C, strain dcc1, active compounds read low 1.04 | S. cerevisiae deletion strains, locus YCL061C, strain MRC1, active compounds read low 0.968 | S. cerevisiae deletion strains, locus YCL069W, strain vba3, active compounds read low 0.988 | S. cerevisiae deletion strains, locus YCR088W, strain abp1, active compounds read low 0.991 | S. cerevisiae deletion strains, locus YDL005C, strain med2, active compounds read low 0.999 | S. cerevisiae deletion strains, locus YDL040C, strain nat1, active compounds read low 1 | S. cerevisiae deletion strains, locus YDR001C, strain nth1, active compounds read low 1 | S. cerevisiae deletion strains, locus YDR069C, strain doa4, active compounds read low 0.996 | S. cerevisiae deletion strains, locus YDR159W, strain sac3, active compounds read low 0.912 | S. cerevisiae deletion strains, locus YDR195W, strain ref2 0.972 | S. cerevisiae deletion strains, locus YDR297W, strain sur2, active compounds read low 0.99 | S. cerevisiae deletion strains, locus YDR334W, strain swr1, active compounds read low 0.981 | S. cerevisiae deletion strains, locus YDR335W, strain msn5, active compounds read low 1.01 | S. cerevisiae deletion strains, locus YDR392W, strain spt3, active compounds read low 0.772 | S. cerevisiae deletion strains, locus YEL003W, strain gim4, active compounds read low 0.948 | S. cerevisiae deletion strains, locus YEL037C, strain rad23, active compounds read low 0.992 | S. cerevisiae deletion strains, locus YEL061C, strain CIN8 (second series), active compounds read low 0.983 | S. cerevisiae deletion strains, locus YER015W, strain faa2, active compounds read low 0.966 | S. cerevisiae deletion strains, locus YER016W, strain bim1, active compounds read low 1.03 | S. cerevisiae deletion strains, locus YER111C, strain swi4, active compounds read low 1.01 | S. cerevisiae deletion strains, locus YER155C, strain BEM2 (second series), active compounds read low 0.884 | S. cerevisiae deletion strains, locus YFR010W, strain ubp6, active compounds read low 0.941 | S. cerevisiae deletion strains, locus YGL167C, strain pmr1, active compounds read low 0.982 | S. cerevisiae deletion strains, locus YGL173C, strain kem1, active compounds read low 0.964 | S. cerevisiae deletion strains, locus YGL227W, strain vid30, active compounds read low 1 | S. cerevisiae deletion strains, locus YGL240W, strain doc1, active compounds read low 0.942 | S. cerevisiae deletion strains, locus YGL253W, strain hxk2, active compounds read low 1.02 | S. cerevisiae deletion strains, locus YHR013C, strain ard1, active compounds read low 0.994 | S. cerevisiae deletion strains, locus YHR027C, strain rpn1, active compounds read low 0.944 | [1] 1.03 | [2] 1.02 | S. cerevisiae deletion strains, locus YHR142W, strain chs7, active compounds read low 1.02 | S. cerevisiae deletion strains, locus YJL092W, strain hpr5, active compounds read low 0.981 | S. cerevisiae deletion strains, locus YJL095W, strain BCK1 (second series), active compounds read low 0.996 | [3] 0.979 | S. cerevisiae deletion strains, locus YJL115W, strain asf1, active compounds read low 1.02 | S. cerevisiae deletion strains, locus YJL129C, strain trk1, active compounds read low 1.07 | S. cerevisiae deletion strains, locus YJL154C, strain vps35, active compounds read low 0.992 | S. cerevisiae deletion strains, locus YJL164C, strain tpk1, active compounds read low 0.964 | S. cerevisiae deletion strains, locus YJL166W, strain qcr8, active compounds read low 0.96 | S. cerevisiae deletion strains, locus YJL187C, strain SWE1, active compounds read low 1.01 | [4] 0.99 | S. cerevisiae deletion strains, locus YKL160W, strain elf1, active compounds read low 1.04 | S. cerevisiae deletion strains, locus YKR026C, strain gcn3, active compounds read low 0.995 | S. cerevisiae deletion strains, locus YKR091W, strain srl3, active compounds read low 1 | S. cerevisiae deletion strains, locus YLL001W, strain dnm1, active compounds read low 0.958 | S. cerevisiae deletion strains, locus YLL026W, active compounds read low 1 | S. cerevisiae deletion strains, locus YLL041C, strain sdh2, active compounds read low 0.99 | S. cerevisiae deletion strains, locus YLR027C, strain aat2, active compounds read low 1.01 | [5] 0.975 | S. cerevisiae deletion strains, locus YLR221C, strain rsa3, active compounds read low 0.954 | S. cerevisiae deletion strains, locus YLR258W, strain gsy2, active compounds read low 1.02 | S. cerevisiae deletion strains, locus YLR262C, strain YPT6 (second series), active compounds read low 1.06 | S. cerevisiae deletion strains, locus YLR320W, strain mms22, active compounds read low 0.905 | S. cerevisiae deletion strains, locus YLR342W, strain FKS1, active compounds read low 1 | S. cerevisiae deletion strains, locus YLR357W, strain rsc2, active compounds read low 0.949 | S. cerevisiae deletion strains, locus YLR370C, strain arc18, active compounds read low 1.02 | S. cerevisiae deletion strains, locus YLR384C, strain iki3, active compounds read low 0.996 | S. cerevisiae deletion strains, locus YML120C, strain ndi1, active compounds read low 0.95 | S. cerevisiae deletion strains, locus YMR058W, strain fet3, active compounds read low 0.961 | S. cerevisiae deletion strains, locus YMR125W, strain sto1, active compounds read low 0.983 | S. cerevisiae deletion strains, locus YMR129W, active compounds read low 1 | S. cerevisiae deletion strains, locus YMR205C, strain PFK2, active compounds read low 0.981 | S. cerevisiae deletion strains, locus YMR231W, strain pep5, active compounds read low 1 | S. cerevisiae deletion strains, locus YNL071W, strain lat1, active compounds read low 0.993 | [6] 0.975 | S. cerevisiae deletion strains, locus YNL209W, strain ssb2, active compounds read low 0.993 | S. cerevisiae deletion strains, locus YNL248C, strain rpa49, active compounds read low 1 | S. cerevisiae deletion strains, locus YNL322C, strain KRE1 (second series), active compounds read low 1.01 | S. cerevisiae deletion strains, locus YNR049C, strain mso1, active compounds read low 1 | S. cerevisiae deletion strains, locus YOR001W, strain rrp6, active compounds read low 0.902 | S. cerevisiae deletion strains, locus YOR070C, strain gyp1, active compounds read low 1.01 | S. cerevisiae deletion strains, locus YOR080W, strain dia2, active compounds read low 0.98 | S. cerevisiae deletion strains, locus YOR083W, strain WHI5, active compounds read low 0.966 | S. cerevisiae deletion strains, locus YOR106W, strain vam3, active compounds read low 0.993 | [7] 0.993 | S. cerevisiae deletion strains, locus YOR265W, strain rbl2, active compounds read low 0.998 | S. cerevisiae deletion strains, locus YOR270C, strain vph1, active compounds read low 0.93 | S. cerevisiae deletion strains, locus YOR290C, strain snf2, active compounds read low 1.01 | S. cerevisiae deletion strains, locus YPL051W, strain arl3, active compounds read low 1.05 | S. cerevisiae deletion strains, locus YPL078C, strain atp4, active compounds read low 1.01 | S. cerevisiae deletion strains, locus YPL106C, strain sse1, active compounds read low 1.08 | S. cerevisiae deletion strains, locus YPL240C, strain hsp82, active compounds read low 1 | [8] 1.01

O=C1CCO1
inactive: [1] 0.984 | [2] 0.99 | [3] 0.999 | [4] 0.946 | [5] 0.942 | [6] 0.951 | [7] 0.996 | [8] 0.992

CC1(C)/C(=N/OC(=O)c2cccc(C(F)(F)F)c2)[C@]2(C)CCC1C2
active: S. cerevisiae deletion strains, locus YML094W, strain GIM5, active compounds read low 1.18 [resistant]
inactive: S. cerevisiae deletion strains, locus YAL013W, strain DEP1, active compounds read low 1.01 | S. cerevisiae deletion strains, locus YBR229C, strain ROT2, active compounds read low 1.01 | S. cerevisiae deletion strains, locus YDL101C, strain DUN1, active compounds read low 1.04 | S. cerevisiae deletion strains, locus YDL134C, strain PPH21, active compounds read low 1 | S. cerevisiae deletion strains, locus YDR150W, strain NUM1, active compounds read low 0.989 | S. cerevisiae deletion strains, locus YEL061C, strain CIN8, active compounds read low 1.04 | S. cerevisiae deletion strains, locus YGR078C, strain PAC10, active compounds read low 0.996 | S. cerevisiae deletion strains, locus YGR229C, strain SMI1, active compounds read low 0.999 | [1] 0.88 | S. cerevisiae deletion strains, locus YHR087W, strain rtc3, active compounds read low 0.99 | S. cerevisiae deletion strains, locus YJR043C, strain POL32, active compounds read low 0.978 | S. cerevisiae deletion strains, locus YJR075W, strain HOC1, active compounds read low 0.979 | S. cerevisiae deletion strains, locus YKL190W, strain CNB1, active compounds read low 1.01 | S. cerevisiae deletion strains, locus YLR039C, strain RIC1, active compounds read low 0.977 | S. cerevisiae deletion strains, locus YLR058C, strain SHM2 (second series), active compounds read low 1.01 | S. cerevisiae deletion strains, locus YLR085C, strain ARP6, active compounds read low 1 | S. cerevisiae deletion strains, locus YLR262C, strain YPT6, active compounds read low 0.964 | S. cerevisiae deletion strains, locus YMR219W, strain ESC1, active compounds read low 0.987 | S. cerevisiae deletion strains, locus YMR263W, strain SAP30, active compounds read low 0.967 | S. cerevisiae deletion strains, locus YMR307W, strain GAS1, active compounds read low 0.741 | S. cerevisiae deletion strains, locus YNL128W, strain TEP1, active compounds read low 1.01 | S. cerevisiae deletion strains, locus YNL153C, strain GIM3, active compounds read low 0.963 | S. cerevisiae deletion strains, locus YNL298W, strain CLA4 (second series), active compounds read low 0.987 | S. cerevisiae deletion strains, locus YNL322C, strain KRE1, active compounds read low 1.02 | S. cerevisiae deletion strains, locus YNR030W, strain Alg12, active compounds read low 1.01 | S. cerevisiae deletion strains, locus YOL006C, strain TOP1, active compounds read low 0.898 | S. cerevisiae deletion strains, locus YPL055C, strain LGE1, active compounds read low 1 | S. cerevisiae deletion strains, locus YPL241C, strain CIN2, active compounds read low 1.01 | S. cerevisiae deletion strains, locus YPR135W, strain CTF4, active compounds read low 1.06 | S. cerevisiae strains, strain wild type, active compounds read low 0.999
